Consider 20 compounds from PubChem BioAssay (EPA / NIEHS).

Where a structure was tested more than once in an assay, its records may differ in their call. Active and inactive are the calls of the source. The calls were made as follows: active = hit-call score of the fitted dose curve at least 0.9, where 1 is the maximum; inactive = score below 0.9.

Test [1] is described as follows: ATG_GRE_CIS: Attagene CIS-FACTORIAL HepG2 Assay for human Glucocorticoid Response Elements (GRE) (AID 2282947). As to conditions: HepG2 GRE cis-reporter, Attagene multiplex mRNA; actives raise or lower the signal. Summed up: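 Assay uses human hepatoma HepG2 cells transfected with cis-promoter reporter units, exposed 24 h. mRNA from reporters detected by RT-PCR plus capillary electrophoresis; DMSO serves as negative control and baseline.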

A short description of test [2]: ATG_ISRE_CIS: Attagene CIS-FACTORIAL HepG2 Assay for human Interferon Regulatory Factor 1 (IRF1) binding to an Interferon-Stimulated Response Element (ISRE) (AID 2282948). Conditions: HepG2 ISRE cis-reporter (Attagene), mRNA transcription readout; actives raise or lower the signal. In outline:
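Quantitation relies on labelled RT-PCR fragments separated by capillary electrophoresis. Human HepG2 cells bearing cis-promoter reporter constructs were treated 24 h; DMSO served as baseline for bidirectional fitting.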

Test [3] can be described thus: ATG_M_32_CIS: Attagene CIS-FACTORIAL HepG2 Assay for M32 Transcription Factor (Internal Marker) (AID 2282949).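 Also: background control marker of the multiplexed CIS panel rather than a real target.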 Conditions: HepG2 Attagene cis-factorial M32 reporter, mRNA; actives raise or lower the signal. In outline: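 Following 24 h chemical exposure of HepG2 cells transiently expressing cis-promoter reporter constructs, reporter transcript levels were determined by RT-PCR with fluorescent labelling and capillary electrophoresis, then fitted bidirectionally against DMSO.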

A short description of test [4]: ATG_M_06_CIS: Attagene CIS-FACTORIAL HepG2 Assay for M06 Transcription Factor (Internal Marker) (AID 2282950). As to conditions: HepG2 Attagene CIS-FACTORIAL M06 internal marker reporter; actives raise or lower the signal. In outline:
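Read-out is fluorescence of labelled reporter cDNA fragments resolved by capillary electrophoresis after RT-PCR. Cells: HepG2 carrying transfected cis-promoter reporter units, treated 24 h. Gain or loss of signal fitted relative to DMSO.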

For test [5], the target named is Hepatocyte nuclear factor 6 (Homo sapiens) (UniProt Q9UBC0). Nature of the test: ATG_HNF6_CIS: Attagene CIS-FACTORIAL HepG2 Assay for human Hepatocyte Nuclear Factor 6 (HNF6) (AID 2282952). As to conditions: HepG2 Attagene cis-factorial HNF6 reporter transcription; actives raise or lower the signal. Summed up: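 Reporter mRNA induction or loss in HepG2 after 24 h exposure; transient cis-MRTU transfection; fragments quantified by capillary electrophoresis; bidirectional analysis, DMSO as negative control.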

The nature of test [6]: ATG_MRE_CIS: Attagene CIS-FACTORIAL HepG2 Assay for human Metal Responsive Element (MRE) (AID 2282954). Conditions: HepG2 MRE cis-reporter transcription, Attagene multiplex; actives raise or lower the signal. In outline:
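After a 24 h chemical exposure, transiently transfected HepG2 cells yield RNA whose reporter sequences are amplified, FAM-labelled and sized by capillary electrophoresis. Curves are fitted bidirectionally relative to DMSO.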

A short description of test [7]: ATG_PBREM_CIS: Attagene CIS-FACTORIAL HepG2 Assay for human Phenobarbital-responsive Enhancer Module (PBREM) (AID 2282955). Conditions: HepG2 PBREM cis-reporter, Attagene multiplexed transcription; actives raise or lower the signal. In outline:
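HepG2, transient MRTU transfection, 24 h dosing; RNA → oligo(dT) RT → PCR → 6-FAM extension → HpaI → CE. Bidirectional fit vs DMSO.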

Test [8] concerns the target Paired box protein Pax-6 (Homo sapiens) (UniProt P26367). Nature of the test: ATG_Pax6_CIS: Attagene CIS-FACTORIAL HepG2 Assay for human Paired Box 6 (PAX6) (AID 2282956). As to conditions: HepG2 CIS-FACTORIAL PAX6 reporter transcription, RNA readout; actives raise or lower the signal. Summed up: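 After twenty-four hours of chemical exposure, transfected HepG2 cells are harvested for RNA. Cis-promoter reporter transcripts are amplified, fluorescently labelled and sized by capillary electrophoresis, with gain and loss of signal scored against DMSO.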

The target in test [9] is Hypoxia-inducible factor 1-alpha (Homo sapiens) (UniProt Q16665). Nature of the test: ATG_HIF1a_CIS: Attagene CIS-FACTORIAL HepG2 Assay for human Hypoxia Inducible Factor 1 (HIF1A) (AID 2282951). Conditions: HepG2 Attagene cis-factorial HIF1a reporter transcription; actives raise or lower the signal. Summed up: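 HepG2, transient cis-reporter library, 24 h dosing. RNA → RT (oligo dT) → PCR → 6-FAM primer extension → HpaI → CE. Bidirectional curve fit vs DMSO.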

For test [10], the target named is Heat shock factor protein 1 (Homo sapiens) (UniProt Q00613). The test is described as follows: ATG_HSE_CIS: Attagene CIS-FACTORIAL HepG2 Assay for human Heat Shock Transcription Factor 1 (HSE) (AID 2282953). As to conditions: HepG2 HSE cis-reporter, Attagene RNA transcription; actives raise or lower the signal. In outline:
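HepG2, transient MRTU transfection, cis-promoter reporters (endogenous TF activity). 24 h compound. RNA → oligo(dT) RT → PCR → 6-FAM primer extension → HpaI cut → CE. Bidirectional fit vs DMSO.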

Sequence of Heat shock factor protein 1 (Homo sapiens) (Q00613 whole entry, looked up): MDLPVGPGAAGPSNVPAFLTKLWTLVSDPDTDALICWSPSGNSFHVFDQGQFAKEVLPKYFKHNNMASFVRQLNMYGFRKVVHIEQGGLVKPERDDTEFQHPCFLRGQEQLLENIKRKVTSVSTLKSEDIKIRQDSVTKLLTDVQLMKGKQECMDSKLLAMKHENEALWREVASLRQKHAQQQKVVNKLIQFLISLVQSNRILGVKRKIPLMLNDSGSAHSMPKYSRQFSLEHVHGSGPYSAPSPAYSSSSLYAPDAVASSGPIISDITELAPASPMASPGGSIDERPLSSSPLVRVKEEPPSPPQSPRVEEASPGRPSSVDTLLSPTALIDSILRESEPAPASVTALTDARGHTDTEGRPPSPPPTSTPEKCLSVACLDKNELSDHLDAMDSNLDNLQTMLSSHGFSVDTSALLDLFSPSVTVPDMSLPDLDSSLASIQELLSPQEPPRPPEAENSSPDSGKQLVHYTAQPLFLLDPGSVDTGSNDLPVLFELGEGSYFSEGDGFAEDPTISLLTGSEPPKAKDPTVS
Sequence of Hepatocyte nuclear factor 6 (Homo sapiens) (Q9UBC0 whole entry, looked up, the tested form may be a part): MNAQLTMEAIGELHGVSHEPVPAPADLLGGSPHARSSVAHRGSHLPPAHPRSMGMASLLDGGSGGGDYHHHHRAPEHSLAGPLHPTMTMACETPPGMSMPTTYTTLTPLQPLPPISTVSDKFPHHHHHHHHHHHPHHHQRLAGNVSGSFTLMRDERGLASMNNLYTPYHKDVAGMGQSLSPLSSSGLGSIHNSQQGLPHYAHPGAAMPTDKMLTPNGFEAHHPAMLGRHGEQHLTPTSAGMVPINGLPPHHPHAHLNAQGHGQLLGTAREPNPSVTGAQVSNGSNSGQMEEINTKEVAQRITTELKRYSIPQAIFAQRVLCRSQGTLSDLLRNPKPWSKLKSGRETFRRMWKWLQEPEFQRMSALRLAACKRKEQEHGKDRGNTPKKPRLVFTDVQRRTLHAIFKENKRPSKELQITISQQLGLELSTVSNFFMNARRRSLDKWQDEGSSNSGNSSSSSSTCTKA
Sequence of Paired box protein Pax-6 (Homo sapiens) (P26367 whole entry, looked up): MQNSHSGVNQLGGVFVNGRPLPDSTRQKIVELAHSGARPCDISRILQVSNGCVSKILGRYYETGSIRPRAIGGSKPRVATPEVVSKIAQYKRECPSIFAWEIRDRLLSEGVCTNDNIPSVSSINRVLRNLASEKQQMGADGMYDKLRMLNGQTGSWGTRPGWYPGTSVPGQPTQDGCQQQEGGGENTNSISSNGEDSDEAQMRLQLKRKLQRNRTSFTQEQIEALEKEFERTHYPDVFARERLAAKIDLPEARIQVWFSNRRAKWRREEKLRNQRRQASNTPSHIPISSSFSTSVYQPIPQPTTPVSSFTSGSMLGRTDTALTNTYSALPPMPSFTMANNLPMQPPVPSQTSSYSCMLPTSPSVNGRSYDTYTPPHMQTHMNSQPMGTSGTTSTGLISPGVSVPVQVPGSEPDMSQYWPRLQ
Sequence of Hypoxia-inducible factor 1-alpha (Homo sapiens) (Q16665 whole entry, looked up): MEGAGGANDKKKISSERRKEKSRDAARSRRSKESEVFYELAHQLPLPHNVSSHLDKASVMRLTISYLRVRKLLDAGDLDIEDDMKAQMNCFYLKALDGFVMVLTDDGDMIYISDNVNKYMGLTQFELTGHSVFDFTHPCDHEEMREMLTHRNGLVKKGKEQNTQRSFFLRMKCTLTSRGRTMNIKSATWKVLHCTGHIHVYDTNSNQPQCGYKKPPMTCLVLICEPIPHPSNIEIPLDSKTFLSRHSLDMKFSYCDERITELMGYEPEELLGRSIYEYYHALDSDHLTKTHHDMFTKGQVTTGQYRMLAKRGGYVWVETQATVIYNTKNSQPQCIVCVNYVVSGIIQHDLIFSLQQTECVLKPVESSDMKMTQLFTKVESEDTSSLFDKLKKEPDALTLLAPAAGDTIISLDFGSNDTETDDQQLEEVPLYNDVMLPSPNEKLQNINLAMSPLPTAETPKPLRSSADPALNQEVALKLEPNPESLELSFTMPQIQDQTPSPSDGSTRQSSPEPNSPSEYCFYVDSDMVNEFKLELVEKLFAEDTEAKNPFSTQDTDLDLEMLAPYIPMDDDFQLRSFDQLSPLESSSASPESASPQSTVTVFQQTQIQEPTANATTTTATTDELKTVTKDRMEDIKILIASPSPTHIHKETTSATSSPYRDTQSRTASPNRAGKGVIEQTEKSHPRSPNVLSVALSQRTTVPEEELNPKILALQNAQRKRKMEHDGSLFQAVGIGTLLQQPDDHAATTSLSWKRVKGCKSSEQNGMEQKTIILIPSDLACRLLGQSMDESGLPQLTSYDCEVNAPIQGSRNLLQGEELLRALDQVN

Consider `Oc1ccccc1O`, for which the result in test [1], in [2], in test [3], in [4], in test [5] and in [6] was inactive. Further, the outcome in test [7] and in [8] was inactive.
Turning to `O=C(NS(=O)(=O)/C=C/c1cccs1)c1ccc(F)cc1Br`, the compound was called inactive in test [1], in [2], in test [3], in test [9], in test [5] and in test [10]. The compound was called inactive in [6], in test [7] and in test [8].
As for `Cc1ccc(-c2cc(C(F)(F)F)nn2-c2ccc(S(N)(=O)=O)cc2)cc1`, the outcome in test [1], in test [2], in test [3], in test [9], in test [5] and in [10] was inactive. The outcome in test [8] was inactive. In addition, in [6], the half-maximal activity concentration (AC50) was 6.28 µM (active).
Consider `CC(N)=O`, for which the compound was classed as inactive in [1], in [2], in test [3], in test [4], in test [5] and in test [6]. Further, the call in [8] was inactive.
As to `CC(C)c1cccc(C(C)C)c1NC(=O)NS(=O)(=O)c1cc(C(C)(C)O)co1`, the compound was called inactive in [1], in test [2], in [3], in test [9], in test [5] and in [10]. Also, the call in test [6] and in [8] was inactive.
On to `CC(COCC(C)OC(=O)c1ccccc1)OC(=O)c1ccccc1` (stereo not drawn), for which the call in test [1], in [2], in [3], in [9], in test [5] and in test [10] was inactive. The compound was called inactive in [6], in test [7] and in test [8].
For `C=CCCCCCCCCCCCC`, the call in [1], in [2], in [3], in test [9], in test [5] and in test [6] was inactive. The result in [7] and in [8] was inactive.
As for `CC(=O)[C@@]1(O)CC[C@H]2[C@@H]3CCC4=CC(=O)CC[C@]4(C)[C@H]3CC[C@@]21C`, the call in [1], in [2], in test [3], in test [4], in test [5] and in [10] was inactive. The call in test [6] and in [8] was inactive.
Consider `CC1=C(C)S(=O)(=O)CCS1(=O)=O`, for which the result in [1], in test [2], in [3], in [4], in [9] and in test [5] was inactive. Besides, the call in test [10], in test [6], in test [7] and in [8] was inactive.
For the compound `O=C(O)CN(CC(=O)O)CC(=O)O`, the compound was called inactive in [1], in test [2], in test [3], in test [4], in [9] and in test [5]. Also, the call in [10], in test [6], in test [7] and in test [8] was inactive.
Regarding `C=CCc1ccc(OC)c(OC)c1`, the compound was called inactive in test [1], in [2], in test [3], in test [4], in test [5] and in test [10]. Further, the call in [6] and in [8] was inactive. The AC50 in test [9] is 0.0538 µM (active).
For `CC(=O)S[C@H](C(=O)N[C@H]1Cc2ccccc2[C@H]2CCC[C@@H](C(=O)O)N2C1=O)C(C)C`, the result in test [1], in test [2], in test [3], in test [9], in test [5] and in [6] was inactive. For the same compound, the result in [7] and in test [8] was inactive.
Turning to `COC(=O)CCCC(=O)OC`, the outcome in test [1], in [2], in test [3], in test [4], in [9] and in [5] was inactive. The result in [10], in [6], in test [7] and in test [8] was inactive.
With `CC(C)(O)c1ccc(CNC(=O)c2cccnc2Oc2ccc(F)cc2)cc1`, the compound was classed as inactive in test [1], in test [2], in test [3], in test [4], in [9] and in test [5]. Besides, the compound was called inactive in test [6], in test [7] and in test [8].
On to `CCN(CC)CCOc1ccc(C(=C(Cl)c2ccccc2)c2ccccc2)cc1`, for which the result in test [1], in [2], in [3], in test [4], in [9] and in test [5] was inactive. Besides, the call in test [6], in test [7] and in test [8] was inactive. For the same compound, the AC50 in test [9] is 9.35 µM (active); in [5], 11.4 µM (active); in test [6] it was 13.8 µM (active); in [8] it was 10.4 µM (active).
In the case of `COC(=O)[C@H]1[C@H]2C[C@@H]3c4[nH]c5cc(OC)ccc5c4CCN3C[C@H]2C[C@@H](OC(=O)c2cc(OC)c(OC)c(OC)c2)[C@@H]1OC`, the outcome in [1], in [2], in test [3], in test [4], in [5] and in test [10] was inactive. The values for the concentration at half-maximal activity (AC50) in test [6] and in test [8] were 3.49 µM (active) and 8.41 µM (active), respectively.
Consider `CC(C)OC(=O)C(C)(C)Oc1ccc(C(=O)c2ccc(Cl)cc2)cc1`, for which the compound was classed as inactive in test [1], in test [3], in test [4], in [5] and in [7]. For the same compound, the AC50 was 49 µM (active) in [2], 43.6 µM (active) in test [6] and 27.7 µM (active) in test [8].
`CCCCC(CC)COC(=O)CCCCCCCC(=O)OCC(CC)CCCC` (stereo not drawn): the compound was classed as inactive in test [1], in [2], in [3], in test [5], in test [6] and in test [7]. In addition, the outcome in test [8] was inactive. The concentration at half-maximal activity (AC50) in [9] is 61.9 µM (active).
Take `CC(C)NCC(O)c1ccc(O)c(O)c1` (stereo not drawn): the call in test [1], in test [2], in test [3], in test [4], in test [5] and in test [6] was inactive. Besides, the outcome in [8] was inactive.
Consider `CN(C)C(=O)NC1(c2ccccc2)CCN(CC[C@@]2(c3ccc(F)c(F)c3)CN(C(=O)c3ccccc3)CCO2)CC1`, for which the compound was classed as inactive in [1], in test [2], in [3], in test [4], in test [5] and in test [8]. Moreover, the AC50 in test [9] is 47.9 µM (active); in test [6] it was 57.9 µM (active).
